# Test results from PubChem BioAssay (NCATS).
# Where “and” joins values, the source holds several entries; their conditions need not be identical. Identical values can stand only once. Results filed as inconclusive are left out. Calls of active or inactive are those of the source. The call rests on the fitted dose curve; in most records, active means well fitted inhibition curve with a large enough effect; inconclusive means small, poorly fitted or top-dose-only effect; inactive means flat fitted curve, though single readings scatter. Where a SMILES comes first, the peptide text is derived from it. [ ]: non-standard residue; d: D form. pGlu = O=C1CC[C@@H](C(=O)O)N1
# Tests used:
# HEK293T = assay: qHTS assay to identify novel small-molecules to repurpose for Merkel cell carcinoma treatment (AID 1296009); conditions: MCC and control cell lines, CellTiter-Glo viability, 72 h; at 44.8 µM (top of the series)
# Summary of the method: (§1)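 Luminescence from CellTiter-Glo, read 10 min after addition at room temperature, reported viability following a 72 hr, 37 degree celsius treatment with NPC or MIPE compounds in titration; values normalized to plate controls.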
# KB-3-1 = assay: Cytotoxic Profiling of Annotated Libraries Using Quantitative High-Throughput Screening (AID 1296008); conditions: Five cell lines viability, CellTiter-Glo ATP luminescence, 48-72 h; max response: stronger effect = lower value
# Summary of the method: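 Compounds were pin-transferred onto cells and incubated 48 or 72 hr at 37 degree Celsius, 95% humidity. CellTiter-Glo was added, plates sat 10 min at room temperature, then ATP-coupled luminescence was imaged as the viability read-out.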
# MCC-13 = assay: qHTS assay to identify novel small-molecules to repurpose for Merkel cell carcinoma treatment (AID 1296009); conditions: MCC and control cell lines, CellTiter-Glo viability, 72 h; series mostly up to 46 µM
# Summary of the method: as §1
# MCC-26 = assay: as above; conditions: MCC and control cell lines, CellTiter-Glo viability, 72 h; series mostly up to 46 µM
# Summary of the method: as §1
# MKL-1 = assay: as above; conditions: MCC and control cell lines, CellTiter-Glo viability, 72 h; series mostly up to 46 µM
# Summary of the method: as §1
# Further: nearly all actives have a fitted effect of over 60% in size.
# On the % scale 0 is the no-effect control and ±100 the full control effect.
compound,measurement,setting,value
O=C(OCc1ccccc1)c1ccc(O)cc1,outcome,HEK293T,inactive
C=CC(=O)O,max response,KB-3-1,-9.21% (inactive)
O=P(O)(O)OP(=O)(O)O,max response,KB-3-1,-8.71% (inactive)
CC[C@@]1([C@@H]2O[C@@H]([C@H]3O[C@@](O)(CO)[C@H](C)C[C@@H]3C)C[C@@H]2C)CC[C@H]([C@]2(C)CC[C@]3(C[C@H](O)[C@@H](C)[C@@H]([C@@H](C)[C@@H](OC)[C@H](C)C(=O)O)O3)O2)O1 (stereo in doubt),max response,KB-3-1,-18.2% (inactive)
O=C(OC[C@H]1O[C@](O)(COC(=O)c2cccnc2)[C@@H](OC(=O)c2cccnc2)[C@@H]1OC(=O)c1cccnc1)c1cccnc1,max response,KB-3-1,-13.5% (inactive)
Cc1cc(O)c2c(c1)O[C@@]1(C)CC[C@H]3C(C)(C)CCCC34CO[C@@H]2[C@H]41 (stereo partly specified),max response,KB-3-1,-3.47% (inactive)
CC1(C)[C@H]2CC[C@]1(C)[C@H](O)C2,max response,KB-3-1,-0.648% (inactive)
CC(C)[C@@H](C)/C=C/[C@@H](C)[C@H]1CC[C@H]2/C(=C/C=C3\C[C@@H](O)CC[C@@H]3C)CCC[C@]12C,max response,KB-3-1,8.4% (inactive)
CCCCCCCCCCCCCCCC(=O)OC[C@H](COP(=O)([O-])OCC[N+](C)(C)C)OC(=O)CCCCCCCCCCCCCCC,max response,KB-3-1,-12.2% (inactive)
CN1CCN(C(c2ccccc2)c2ccc(Cl)cc2)CC1 (stereo unspecified),max response,KB-3-1,0.99% (inactive)
CCN(CC)CCOC(=O)c1cccnc1,max response,KB-3-1,21.6% (inactive)
COc1ccc(/C=C/C(=O)OCCC(C)C)cc1,max response,KB-3-1,-0.838% (inactive)
O=C(O)c1ccc(OCCn2ccnc2)cc1,max response,KB-3-1,6.76% (inactive)
CCOc1cc(-c2nccc3cc(OC)c(OC)cc23)cc(OCC)c1OCC,max response,KB-3-1,-26.3% (inactive)
OCC(O)CO,max response,KB-3-1,0.712% (inactive)
CSc1nc2cc(Oc3cccc(Cl)c3Cl)c(Cl)cc2[nH]1,max response,KB-3-1,-1.84% (inactive)
CCCCCCCCCCCC(=O)OC[C@@H](O)C1OC[C@H](O)[C@H]1O (stereo partly specified),max response,KB-3-1,3.33% (inactive)
CCCCC,max response,KB-3-1,7.19% (inactive)
O=c1[nH]c(=O)n([C@H]2C[C@H](O)[C@@H](CO)O2)cc1/C=C/Br,max response,KB-3-1,1.96% (inactive)
CC[C@@H](C)[C@H](N)C(=O)O,max response,KB-3-1,-7.63% (inactive)
OC/C=C/c1ccccc1,max response,KB-3-1,-5.63% (inactive)
Cn1c(O)c(N=NC(N)=S)c2ccccc21,max response,KB-3-1,8.19% (inactive)
Cc1cc(C)c(NC(=O)C[C@H](CC(=O)O)c2cccc3ccccc23)c(C(=O)N2CCC3(CCCC3)CC2)c1,max response,KB-3-1,-2.39% (inactive)
CCCC(=O)Nc1c(I)cc(I)c(CC(CC)C(=O)O)c1I (stereo unspecified),max response,KB-3-1,-4.08% (inactive)
FC(F)(F)C(F)(F)C(F)(F)C(F)(F)C(F)(F)F,max response,KB-3-1,-12.9% (inactive)
CO/N=C(/C(=O)N[C@@H]1C(=O)N2C(C(=O)O)=C(COC(N)=O)CS[C@H]12)c1ccco1,max response,KB-3-1,-4.54% (inactive) and -18.4% (inactive)
Cc1ccccn1,max response,KB-3-1,-6.48% (inactive)
CC1=CC(=O)NS(=O)(=O)O1,max response,KB-3-1,-8.51% (inactive)
CC(C)CCC[C@@H](C)[C@H]1CC[C@H]2[C@@H]3CC[C@@H]4C[C@H](O)CC[C@]4(C)[C@H]3CC[C@]12C,max response,KB-3-1,-12.6% (inactive)
CC[C@H](C)[C@H](NC(=O)[C@H](Cc1ccccc1)NC(=O)[C@H](C)NC(=O)[C@H](CC(=O)O)NC(=O)[C@H](CCCCN)NC(=O)[C@H](CO)NC(=O)[C@@H]1CCCN1C(=O)[C@@H]1CCC(=O)N1)C(=O)NCC(=O)N[C@@H](CC(C)C)C(=O)N[C@@H](CCSC)C(N)=O ([pGlu]PSKDAFIGLM-NH2),max response,KB-3-1,17.8% (inactive)
CN(CCO)CC(O)Cn1cnc2c1c(=O)n(C)c(=O)n2C (stereo unspecified) (tested in a mixture with another compound),max response,KB-3-1,-4.03% (inactive)
O=C1c2ccccc2CN2C(=O)c3ccccc3CN12,max response,KB-3-1,1.75% (inactive)
CC1(O)CCC(C(C)(C)O)CC1 (stereo unspecified),max response,KB-3-1,-9.81% (inactive)
COC(=O)c1ccccc1O,max response,KB-3-1,-4.17% (inactive)
COC(=O)CC[C@H](N)C(=O)O,max response,KB-3-1,0.526% (inactive)
C=Cc1ccc(S(=O)(=O)O)cc1,max response,KB-3-1,36.9% (inactive)
CS(=O)(=O)OCC(O)C(O)COS(C)(=O)=O (stereo unspecified),max response,KB-3-1,-18.1% (inactive)
Cn1c(=O)c2c(ncn2CCOC(=O)C(C)(C)Oc2ccc(Cl)cc2)n(C)c1=O,max response,KB-3-1,-10.9% (inactive)
O=C(O)CCC(=O)c1ccc(-c2ccccc2)cc1,outcome,MCC-13,inactive
same,outcome,MCC-26,inactive
same,outcome,MKL-1,inactive
